PubChem BioAssay (Tox21)
Inconclusive results are not listed. A call without a number means that no potency is given here. A number with no mark means an inactive call. Active and inactive are the calls of the source. Unless noted, calls come from the whole dose curve; as a rule, active = well fitted curve in the direction sought with a large enough effect in the repeat runs; inconclusive = weak or mixed curves; inactive = no such curve, though single readings can be large; an effect the other way counts as inactive or inconclusive.

What was measured:
[1] = qHTS assay to identify small molecule antagonists of the thyroid receptor (TR) signaling pathway - cell viability counter screen (AID 743064); note: nearly all actives have a fitted effect of over 50% in size; note: potency is the fitted concentration of half-maximal effect
Outline: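 Same-well viability check: GH3.TRE-Luc cells stimulated with 1 nM T3 alongside test compound for 23.5 h, followed by CellTiter-Fluor fluorescence.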

[2] = qHTS assay to identify small molecule antagonists of the thyroid receptor (TR) signaling pathway (AID 743065); note: nearly all actives have a fitted effect of over 55% in size; note: potency is the fitted concentration of half-maximal effect
Outline: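 GH3.TRE-Luc rat pituitary cells carrying two TR response elements driving luciferase were plated for 4 h, given compound plus 1 nM T3 (final), and incubated 23.5 h at 37 C. ONE-Glo luminescence measured reporter inhibition; CellTiter-Fluor fluorescence tracked cytotoxicity.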

[3] = molecular target: Estrogen receptor (Homo sapiens) (UniProt P03372); test: qHTS assay to identify small molecule antagonists of the estrogen receptor alpha (ER-alpha) signaling pathway (AID 743069; active = well fitted curve in the direction sought with a large enough effect in the signal ratio in the repeat runs, not every such curve was filed as active; the % refers to the signal ratio)
Sequence of Estrogen receptor (Homo sapiens) (P03372 whole entry, looked up): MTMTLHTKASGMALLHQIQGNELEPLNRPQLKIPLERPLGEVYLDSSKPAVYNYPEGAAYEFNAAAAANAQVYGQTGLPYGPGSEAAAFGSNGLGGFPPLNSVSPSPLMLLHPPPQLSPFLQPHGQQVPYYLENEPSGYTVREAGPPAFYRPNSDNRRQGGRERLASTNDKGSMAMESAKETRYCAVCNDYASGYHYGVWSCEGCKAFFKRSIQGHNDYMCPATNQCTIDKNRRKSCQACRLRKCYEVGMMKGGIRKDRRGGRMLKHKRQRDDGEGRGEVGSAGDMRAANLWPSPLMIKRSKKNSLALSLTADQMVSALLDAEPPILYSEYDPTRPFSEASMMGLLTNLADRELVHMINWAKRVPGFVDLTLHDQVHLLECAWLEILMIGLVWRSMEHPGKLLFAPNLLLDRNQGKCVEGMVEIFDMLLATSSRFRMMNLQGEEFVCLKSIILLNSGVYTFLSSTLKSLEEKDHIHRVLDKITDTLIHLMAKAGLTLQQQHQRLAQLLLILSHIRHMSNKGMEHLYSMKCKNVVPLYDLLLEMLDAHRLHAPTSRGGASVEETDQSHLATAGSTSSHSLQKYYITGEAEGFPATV
Outline: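 A 17beta-estradiol challenge was applied right after compound transfer to ER-alpha-UAS-bla HEK293 cells previously kept in charcoal-stripped serum. Plates stood 18 hr at 37C and 5% CO2; fluorescence was read following 2 hr FRET substrate loading at room temperature.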

[4] = qHTS assay to identify small molecule antagonists of the estrogen receptor alpha (ER-alpha) signaling pathway - cell viability counter screen (AID 743074; calls by dose curve;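 note: HEK293 cells carrying ER-alpha-UAS-bla reporter stimulated with 17beta-estradiol; nearly all actives have a fitted effect of over 45% in size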; note: potency is the fitted concentration of half-maximal effect)
[5] = molecular target: Estrogen receptor (Homo sapiens) (UniProt P03372); test: qHTS assay to identify small molecule agonists of the estrogen receptor alpha (ER-alpha) signaling pathway (AID 743075; calls by dose curve;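 note: HEK293 GripTite cells with ER-alpha and UAS-driven beta-lactamase reporter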)
[6] = molecular target: Estrogen receptor (Homo sapiens) (UniProt P03372); test: qHTS assay to identify small molecule agonists of the estrogen receptor alpha (ER-alpha) signaling pathway using the BG1 cell line (AID 743079); settings: BG1Luc4E2 cells, ERE-luciferase agonist, 22 h; activation: at 70.3 µM (top of the series); note: nearly all actives have a fitted effect of over 20% in size; note: potency is the fitted concentration of half-maximal effect
[7] = qHTS assay to identify small molecule antagonists of the estrogen receptor alpha (ER-alpha) signaling pathway using the BG1 cell line (AID 743080; calls by dose curve;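 note: BG1 cells stimulated with 17beta-estradiol alongside compound; nearly all actives have a fitted effect of over 25% in size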; note: potency is the fitted concentration of half-maximal effect)
Outline: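 Luciferase inhibition measured with ONE-Glo after 30 min at RT in BG1Luc4E2 cells given test compounds and 17beta-estradiol for 21.5 h at 37 C; CellTiter-Fluor viability read in the same wells beforehand.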

[8] = qHTS assay to identify small molecule antagonists of the estrogen receptor alpha (ER-alpha) signaling pathway using the BG1 cell line - cell viability counter screen (AID 743081);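 note: compound given together with 17beta-estradiol as the ER stimulus; nearly all actives have a fitted effect of over 45% in size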; note: potency is the fitted concentration of half-maximal effect
Aromatase (Homo sapiens) = Aromatase (Homo sapiens) (UniProt P11511); test: qHTS assay to identify aromatase inhibitors (AID 743083); note: nearly all actives have a fitted effect of over 55% in size; note: potency is the fitted concentration of half-maximal effect
Sequence of Aromatase (Homo sapiens) (P11511 whole entry, looked up): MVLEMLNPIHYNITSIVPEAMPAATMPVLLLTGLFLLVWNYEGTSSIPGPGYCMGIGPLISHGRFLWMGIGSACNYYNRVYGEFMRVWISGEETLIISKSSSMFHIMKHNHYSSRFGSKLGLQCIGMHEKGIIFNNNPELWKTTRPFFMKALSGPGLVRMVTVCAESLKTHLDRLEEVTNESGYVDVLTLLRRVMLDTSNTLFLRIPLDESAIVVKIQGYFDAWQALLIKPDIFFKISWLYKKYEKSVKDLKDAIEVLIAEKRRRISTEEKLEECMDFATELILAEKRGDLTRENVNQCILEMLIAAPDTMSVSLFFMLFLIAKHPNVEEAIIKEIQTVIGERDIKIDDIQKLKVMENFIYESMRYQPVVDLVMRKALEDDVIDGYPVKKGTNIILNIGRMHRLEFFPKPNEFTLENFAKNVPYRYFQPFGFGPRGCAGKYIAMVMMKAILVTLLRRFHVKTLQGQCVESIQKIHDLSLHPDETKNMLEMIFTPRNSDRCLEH

[9] = qHTS assay to identify aromatase inhibitors - cell viability counter screen (AID 743084);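 note: cells stimulated with testosterone during compound exposure; nearly all actives have a fitted effect of over 55% in size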; note: potency is the fitted concentration of half-maximal effect
[10] = molecular target: Aryl hydrocarbon receptor (Homo sapiens) (UniProt P35869); test: qHTS assay to identify small molecule that activate the aryl hydrocarbon receptor (AhR) signaling pathway (AID 743085); note: nearly all actives have a fitted effect of over 15% in size; note: potency is the fitted concentration of half-maximal effect;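 for activation: HG2L7.5c1 human HepG2 liver cells with stably integrated DRE-driven firefly reporter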
Sequence of Aryl hydrocarbon receptor (Homo sapiens) (P35869 whole entry, looked up): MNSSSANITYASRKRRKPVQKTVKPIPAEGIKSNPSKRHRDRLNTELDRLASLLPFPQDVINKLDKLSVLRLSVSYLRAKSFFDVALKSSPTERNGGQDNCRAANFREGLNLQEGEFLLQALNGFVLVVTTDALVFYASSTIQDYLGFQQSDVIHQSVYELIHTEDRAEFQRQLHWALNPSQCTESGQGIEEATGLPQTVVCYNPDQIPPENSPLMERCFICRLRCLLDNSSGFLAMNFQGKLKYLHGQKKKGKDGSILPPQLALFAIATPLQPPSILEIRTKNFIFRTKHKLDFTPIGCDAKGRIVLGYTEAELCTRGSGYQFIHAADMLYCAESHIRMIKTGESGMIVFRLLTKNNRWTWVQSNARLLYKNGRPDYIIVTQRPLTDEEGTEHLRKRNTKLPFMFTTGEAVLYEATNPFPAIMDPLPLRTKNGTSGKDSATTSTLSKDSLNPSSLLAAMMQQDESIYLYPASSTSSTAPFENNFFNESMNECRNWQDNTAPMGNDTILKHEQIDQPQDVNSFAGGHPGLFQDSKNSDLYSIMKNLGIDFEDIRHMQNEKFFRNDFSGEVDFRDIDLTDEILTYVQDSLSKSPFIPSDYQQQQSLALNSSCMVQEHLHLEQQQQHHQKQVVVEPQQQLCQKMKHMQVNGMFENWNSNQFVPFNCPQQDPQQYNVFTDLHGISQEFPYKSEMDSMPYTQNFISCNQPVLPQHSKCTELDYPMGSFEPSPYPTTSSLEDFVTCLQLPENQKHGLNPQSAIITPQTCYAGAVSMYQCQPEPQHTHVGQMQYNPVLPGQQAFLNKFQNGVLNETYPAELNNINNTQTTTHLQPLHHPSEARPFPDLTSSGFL
Outline: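 Reporter assay in engineered HepG2 line HG2L7.5c1, whose plasmid carries twenty dioxin responsive elements upstream of firefly luciferase. Treatment lasted 24 h at 37C; ONE-Glo luminescence gauged induction.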

[11] = molecular target: Nuclear receptor subfamily 1 group I member 2 (Rattus norvegicus) (UniProt Q9R1A7); test: Rat pregnane X receptor (rPXR) activation by small molecules, qHTS assay (AID 1346983); settings: rPXR luciferase reporter cells, One-Glo luminescence, 24 h; max activation: active compounds read high; note: nearly all actives have a fitted effect of over 20% in size; note: potency is the fitted concentration of half-maximal effect
Sequence of Nuclear receptor subfamily 1 group I member 2 (Rattus norvegicus) (Q9R1A7 whole entry, looked up): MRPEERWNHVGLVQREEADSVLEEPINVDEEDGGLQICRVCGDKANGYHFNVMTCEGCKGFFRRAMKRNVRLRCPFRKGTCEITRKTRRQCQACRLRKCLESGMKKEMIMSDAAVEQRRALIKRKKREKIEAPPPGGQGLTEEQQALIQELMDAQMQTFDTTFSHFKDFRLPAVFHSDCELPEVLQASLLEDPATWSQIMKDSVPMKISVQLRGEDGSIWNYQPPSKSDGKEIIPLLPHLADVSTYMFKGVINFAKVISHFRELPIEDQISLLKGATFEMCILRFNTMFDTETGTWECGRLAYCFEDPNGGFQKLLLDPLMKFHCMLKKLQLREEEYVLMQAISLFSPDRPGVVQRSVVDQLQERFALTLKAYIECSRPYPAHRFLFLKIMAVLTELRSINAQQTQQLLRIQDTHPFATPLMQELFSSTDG
Outline: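 Cell-based rPXR luciferase reporter assay, 2,000 cells per well, rested 5hr at 37 C before compound addition in DMSO, then 24 hr at 37 C. One-Glo reagent was added and luminescence read after 30 min at room temperature.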

[12] = molecular target: Nuclear receptor subfamily 1 group I member 2 (Homo sapiens) (UniProt O75469); test: CYP3A4 induction through human pregnane X receptor (PXR) by small molecules, qHTS assay (AID 1346984); note: nearly all actives have a fitted effect of over 40% in size; note: potency is the fitted concentration of half-maximal effect
Outline: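 Read-out is luminescence after One-Glo addition, following a 3 hr, 37C incubation with Luciferin-IPA CYP3A4 substrate (3uM final). Before that, compounds were on DPX-2 cells (HepG2 co-transfected with PXR element plus CYP3A4-promoter luciferase) for 24 hr at 37C.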

[13] = molecular target: Nuclear receptor subfamily 1 group I member 2 (Homo sapiens) (UniProt O75469); test: Human pregnane X receptor (PXR) activation by small molecules, qHTS assay (AID 1346985); note: nearly all actives have a fitted effect of over 40% in size; note: potency is the fitted concentration of half-maximal effect
Outline: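 DPX-2 cells (HepG2 co-transfected with a PXR response element and a CYP3A4-promoter luciferase construct) were seeded at 2,000 per well, rested 5 hr at 37C, then exposed to DMSO-dissolved compounds for 24 hr. Activation was read as luciferase luminescence.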

[14] = qHTS assay to identify small molecule that activate the aryl hydrocarbon receptor (AhR) signaling pathway - cell viability counter screen (AID 743086); note: nearly all actives have a fitted effect of over 45% in size; note: potency is the fitted concentration of half-maximal effect
Outline: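 HepG2-AhR-luc (HG2L7.5c1) cells, 4000/well, were preincubated 5 h at 37C, exposed to compound in qHTS format for 24 hr at 37C, then given CellTiter-Fluor for 30 min; viability was read as fluorescence in the reporter wells.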

[15] = molecular target: Peroxisome proliferator-activated receptor gamma (Homo sapiens) (UniProt P37231); test: qHTS assay to identify small molecule agonists of the peroxisome proliferator-activated receptor gamma (PPARg) signaling pathway (AID 743094; active = well fitted activation curve with a large enough effect in the signal ratio in the repeat runs, not every such curve was filed as active; the % refers to the signal ratio)
Sequence of Peroxisome proliferator-activated receptor gamma (Homo sapiens) (P37231 whole entry, looked up): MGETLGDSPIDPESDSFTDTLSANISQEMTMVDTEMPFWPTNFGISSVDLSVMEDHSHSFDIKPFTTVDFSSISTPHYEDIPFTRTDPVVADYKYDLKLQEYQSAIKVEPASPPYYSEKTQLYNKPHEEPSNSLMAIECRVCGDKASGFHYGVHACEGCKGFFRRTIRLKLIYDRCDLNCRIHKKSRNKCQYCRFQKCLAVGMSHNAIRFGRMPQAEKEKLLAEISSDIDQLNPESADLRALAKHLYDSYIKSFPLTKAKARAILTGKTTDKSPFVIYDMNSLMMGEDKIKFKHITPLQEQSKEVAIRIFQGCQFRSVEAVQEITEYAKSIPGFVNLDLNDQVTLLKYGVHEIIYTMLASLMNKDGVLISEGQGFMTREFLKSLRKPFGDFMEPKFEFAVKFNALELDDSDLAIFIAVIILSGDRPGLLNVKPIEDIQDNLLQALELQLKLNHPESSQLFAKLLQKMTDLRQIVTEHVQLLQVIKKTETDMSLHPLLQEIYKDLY
Outline: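 Agonist activity was taken from a beta-lactamase reporter (FRET substrate, 1 h at room temperature) in HEK293H cells carrying a PPARg UAS-bla construct. Compounds in DMSO were incubated 17 h at 37C after a 5 h cell pre-incubation.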

[16] = system: thyroid hormone receptor (rat, GH3 cells); test: qHTS assay to identify small molecule agonists of the thyroid receptor (TR) signaling pathway (AID 743066; calls by dose curve)

| Structure (SMILES) | Potency [1] | Potency [2] | Potency [3] | Potency [4] | Potency [5] | Potency [6] | Potency [7] | Potency [8] | Potency (Aromatase (Homo sapiens)) | Potency [9] | Potency [10] | max activation [11] | Potency [12] | Potency [13] | Potency [14] | Potency [15] | Potency [16] | Potency [11] |
| --- | --- | --- | --- | --- | --- | --- | --- | --- | --- | --- | --- | --- | --- | --- | --- | --- | --- | --- |
| CN(C)CCCN1c2ccccc2C(C)(C)c2ccccc21 | 23.7 µM (active) | 26.6 µM (active) | inactive | inactive | inactive | inactive | inactive | inactive | inactive | inactive | inactive | -1.25% | 31.6 µM (active) |  |  |  |  |  |
| COc1ccc2c(c1)OC(C)(C)C(c1ccccc1)C2c1ccc(OCCN2CCCC2)cc1 (stereo unspecified) | 10.6 µM (active) | 9.44 µM (active) |  |  |  | inactive | inactive | inactive |  | inactive | inactive | -6.65% | inactive | 15.8 µM (active) |  |  |  |  |
| CC(CN(C)C)CN1c2ccccc2Sc2ccc(C(F)(F)F)cc21 (stereo unspecified) | 8.41 µM (active) | 13.3 µM (active) |  | inactive |  |  |  | inactive |  | inactive | inactive | 2.66% | 12.6 µM (active) | 25.1 µM (active) |  |  |  |  |
| OCCN1CCN(CC/C=C2/c3ccccc3Sc3ccc(Cl)cc32)CC1 | 10.1 µM (active) | 11.4 µM (active) |  | inactive |  |  |  | inactive | inactive | inactive | inactive | -1.76% | inactive | inactive | inactive | inactive |  |  |
| Cc1cc(/C=C/c2ccc3cc(N(C)C)ccc3[n+]2C)c(C)n1-c1ccccc1 | 6.39 µM (active) | 4.03 µM (active) |  |  |  |  |  | 11.4 µM (active) | 7.17 µM (active) | 8.04 µM (active) |  | -14% |  | inactive |  |  |  |  |
| O=C1/C(=C\c2cccs2)CCC/C1=C\c1cccs1 |  |  |  | inactive |  | 26.6 µM (active) |  | inactive | inactive |  | 23.7 µM (active) |  |  |  | 11.9 µM (active) |  | inactive | 7.08 µM (active) |
| CC(C)(C)NC[C@H](O)COc1ccccc1C1CCCC1 | 9.02 µM (active) | 12.7 µM (active) | inactive | inactive | inactive | inactive | inactive |  | inactive | inactive | inactive | -2.28% | inactive | inactive | inactive | inactive |  |  |
| CCN(CC)CCOc1ccc(-c2nc3cc(Cl)ccc3s2)cc1 | 8.41 µM (active) | 6.68 µM (active) |  | inactive | inactive |  |  | inactive | inactive |  | 8.41 µM (active) |  | 12.6 µM (active) | 10 µM (active) |  |  |  | 0.794 µM (active) |
| Cc1c(Cl)cccc1Nc1ncccc1C(=O)O |  | 23.7 µM (active) |  | inactive | inactive |  |  | inactive | inactive | inactive |  | 0.0958% | inactive | inactive | inactive | inactive | inactive |  |
| CN(C)CCC=C1c2ccccc2C(C)(C)c2ccccc21 | 13.3 µM (active) |  | inactive |  |  | inactive | inactive | inactive |  | inactive |  | 6.91% | 22.4 µM (active) | 25.1 µM (active) |  |  |  |  |
| CC1CS(=O)(=O)CCN1/N=C/c1ccc([N+](=O)[O-])o1 (stereo unspecified) |  | inactive | inactive | inactive | inactive | inactive | inactive | inactive | inactive | inactive | inactive | -7.04% | inactive | inactive |  | inactive | inactive |  |
| FCOC(C(F)(F)F)C(F)(F)F | inactive |  | inactive | inactive | inactive | inactive |  | inactive | inactive | inactive | inactive | -0.275% | inactive | inactive | inactive | inactive |  |  |
| CC(=O)c1ccc2c(c1)N(CCCN1CCN(CCO)CC1)c1ccccc1S2 | 13.3 µM (active) | 13.3 µM (active) |  | inactive |  |  | inactive |  |  |  |  | -12.2% |  | inactive |  |  |  |  |
| CNC(C)CCC=C(C)C (stereo unspecified) |  |  |  |  |  |  |  | inactive | inactive | inactive |  | 2.06% | inactive | inactive | inactive | inactive | inactive |  |
| C=C1C(=C/C=C2\CCC[C@]3(C)[C@@H]([C@H](C)CCCC(C)(C)O)CC[C@@H]23)C[C@@H](O)C[C@@H]1O | 23.7 µM (active) | 13.3 µM (active) |  | 23.9 µM (active) | inactive |  | 29.8 µM (active) | 2.37 µM (active) | inactive | inactive | 10.6 µM (active) | 0.618% | inactive |  | inactive |  |  |  |
